Compound activity from PubChem.
Only some compounds are listed: those with a hit (about 9.3% of all), similar ones and a draw of the others.
ELG1 genotox: inducers of genotoxicity in HEK293T ELG1-luciferase cells. HEK293T ELG1-luciferase reporter, luminescence, 16 h. Potency, µM (doses to about 46 µM), for inactives: top-dose activity change, positive = activation, usual class: activators. actives 1.3% (n = 330,000). AID 504466; further: % of control where 0% means no effect; nearly all actives have a fitted effect of over 60% in size
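Quantitative HTS format in 1536-well plates. HEK293T ELG1-luciferase reporter cells receive test compound and are incubated 16 hr at 37 °C, 5% CO2; ONE-Glo added, 30 min room temperature, then luminescence read.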
FLuc counter: inhibits or activates purified firefly luciferase, miR-21 counter-screen; Potency, µM (titrated, usually from 57.5 µM), for inactives: at the highest dose activity change, negative = inhibition, actives largely listed as inhibitors; AID 588342; P08659; actives 6.9% (n = 360,000); purified FLuc, Km substrates, luminescence inhibition;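 further: plate controls were vehicle for no effect and reference inhibitor for full effect; nearly all actives have a fitted effect of over 55% in size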
Target sequence (P08659 whole entry, looked up): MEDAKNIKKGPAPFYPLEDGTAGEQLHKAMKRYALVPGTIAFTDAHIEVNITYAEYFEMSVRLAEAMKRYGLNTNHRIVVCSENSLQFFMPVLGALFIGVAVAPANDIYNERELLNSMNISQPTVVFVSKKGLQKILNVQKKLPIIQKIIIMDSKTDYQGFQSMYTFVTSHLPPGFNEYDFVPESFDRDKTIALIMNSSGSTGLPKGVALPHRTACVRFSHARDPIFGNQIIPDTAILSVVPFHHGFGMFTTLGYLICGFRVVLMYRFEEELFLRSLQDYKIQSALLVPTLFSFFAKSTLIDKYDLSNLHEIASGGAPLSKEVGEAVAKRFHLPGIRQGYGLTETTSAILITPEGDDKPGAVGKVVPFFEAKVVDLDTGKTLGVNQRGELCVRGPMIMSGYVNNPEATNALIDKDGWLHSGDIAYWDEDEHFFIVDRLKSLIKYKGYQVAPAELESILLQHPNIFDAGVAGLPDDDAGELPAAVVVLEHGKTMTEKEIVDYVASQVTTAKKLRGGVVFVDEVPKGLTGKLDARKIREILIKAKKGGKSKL
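Purified P. pyralis luciferase, 10 nM final, with Km-level 10 uM D-luciferin and 10 uM ATP in 50 mM Tris acetate pH 7.5, 10 mM Mg acetate, 0.01% Tween-20, 0.05% BSA; 6-point qHTS titration about 60 µM downward; luminescence read.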
ELG1 repair inh: blocks ELG1-dependent DNA repair in HEK293T cells; HEK293T ELG1-luciferase reporter, luminescence, 16 h; DNA damage induced by 5-fluorouridine; Potency, µM (series often up to 46.1 µM), for inactives: at the highest dose activity change, negative = inhibition, usual class: inhibitors; actives 2.3% (n = 330,000); further: on the % scale 0 is the no-effect control and ±100 the full control effect; nearly all actives have a fitted effect of over 55% in size
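Cells (2,000 per well) received 5-fluorouridine plus test compound or DMSO and were incubated 16 hr at 37 °C, 5% CO2. Luciferase activity was read by luminescence 30 min after ONE-Glo addition; signal suppression marked inhibition of damage-induced ELG1 function.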
NPC1 promoter act: activates the NPC1 promoter. Huh7 NPC1 promoter luciferase reporter, 24 h. Potency, µM (highest dose often 9.22 µM), for the others: at the top dose activation, usual class: activators. actives 2.4% (n = 320,000). AID 485313; further: % of control where 0% means no effect; nearly all actives have a fitted effect of over 60% in size
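NPC1 promoter–luciferase Huh7 cells; 24 h compound; luminescence.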
SMN2 splice up: SMN2 splice variant enhancement; actives 2.8% (n = 210,000); AID 1458; HEK293 SMN2-luciferase splicing reporter, luminescence, 30-36 h; Potency, µM (top dose mostly 46.1 µM), without a hit: at the top dose activity change, positive = activation, usual class: activators; further: % of control where 0% means no effect; nearly all actives have a fitted effect of over 55% in size
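HEK293 cells carry an SMN2 minigene-luciferase reporter in which exon 7 inclusion puts luciferase in frame. Cells were seeded at 2000 cells/well, attached for 10-12 hours, then exposed to compounds for 30-36 hours at 37C before ONE-Glo luminescence.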
Rab9 promoter act: Rab9 promoter activation. Huh7 Rab9 promoter-luciferase reporter, luminescence, 24 h. Potency, µM (doses to about 9.22 µM), without a hit: at the highest dose activation, negative = inhibition, most hits filed as activators. actives 2.8% (n = 320,000). AID 485297; further: % of control where 0% means no effect; nearly all actives have a fitted effect of over 60% in size
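Measured in stably transfected Huh7 cells bearing a Rab9 promoter–luciferase construct: 24 h compound treatment at 37 °C, followed by luminescence detection.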
An asterisk follows results filed as active; ? = inconclusive; / = no result given; [ ] = remark or other dose. The call rests on the fitted dose curve; in most records, active means well fitted curve in the direction sought with a large enough effect; inconclusive means small, poorly fitted or top-dose-only effect, or another doubt; inactive means no such curve, though single readings can be large; an effect the other way counts as inactive or inconclusive. Potency means the concentration at half of the fitted maximal effect.

SMILES | ELG1 genotox | FLuc counter | ELG1 repair inh | NPC1 promoter act | SMN2 splice up | Rab9 promoter act
COc1cccc(-n2c(SCC(=O)Nc3cc(C)ccc3C)nc3c(oc4ccccc43)c2=O)c1 | / | 0% | / | / | -7% | /
CCOC(=O)c1nc(Nc2cccc(C)c2)c2ccccc2n1 | -6% | 1% | 16µM* | -4% | -20% | 2%
CC[n+]1ccc(/C=C/c2ccc(N(C)C)cc2)c2ccccc21 | -7% | 24µM* | ? | -38% | / | -61%
COc1ccc(OC)c(NC(=O)N(C)CCc2c(C)nn(C)c2C)c1 | / | 0% | / | / | / | /
COc1cccc(CNC(=O)C(CC(C)C)NS(=O)(=O)c2ccc3c(c2)oc(=O)n3C)c1 (stereo unspecified) | / | -4% | / | / | 11% | /
Cc1ccc2[nH]c3c(c2c1)CCC3=O | ? | -2% | ? | 2% | 16% | 0%
COc1cc(C2C(C#N)=C(N)Oc3n[nH]c(-c4cccnc4)c32)cc(Br)c1O (stereo unspecified) | 9% | -12% | 24% | 1% | 2% | 15%
O=C(c1ccc(CS(=O)Cc2ccc(Cl)cc2)o1)N1CCN(c2cccc(Cl)c2)CC1 (stereo unspecified) | -14% | 2% | ? | 1% | / | 6%
Cc1ccc(CC(=O)O/N=C(\N)c2cccc([N+](=O)[O-])c2)cc1 | 0% | ? | 15% | -3% | -14% | 2%
Cc1ccnc(SCC(=O)c2cccs2)n1 | ? | ? | ? | 3.5µM* | ? | 3.2µM*
Cc1ccc(NC(=O)c2cc(-c3cccs3)nc3ccccc23)nc1 | -15% | ? | ? | -4% | / | -9%
COCCN=c1scc(-c2ccc3c(c2)NC(=O)CO3)n1/N=C(\C)c1ccc(O)cc1 | -13% | 0% | 18µM* | 0% | / | -7%
COc1ccc2c(c1)CCc1c(C(=O)N3CCOCC3)noc1-2 | 12µM* | 11µM* | ? | 4µM* | 13µM* | 3.2µM*
COc1ccc(S(=O)(=O)N2CCC(C(=O)N(C)Cc3ccc(C)o3)CC2)cc1OC | 3% | -1% | 16µM* | -5% | / | 4%
Cc1cccc(CCNC(=O)CCc2nnc(CCc3ccccc3)o2)n1 | 6% | -14% | ? | -2% | / | 13%
O=C(COc1ccc2c(-c3ccccc3)cc(=O)oc2c1)NCC1CCC(C(=O)O)CC1 (stereo unspecified) | 4% | 21µM* | 6% | -6% | / | -4%
CC(C)NC(=O)NC(=O)COC(=O)c1ncc(Cl)c(Cl)c1Cl | 3% | 2% | -1% | -1% | -7% | -4%
CC(=O)Nc1ccc2c(c1)nc1n2CCN(C2CCCCC2)C1 | ? | 24µM* | ? | 3.5µM* | 13µM* | 2µM*
COc1ccc(NC(=O)c2cc3ccccc3[nH]2)cc1 | ? | ? | ? | 3.2µM* | / | 2µM*
Cc1nc(SCc2ccccc2)nc2c1CCC2 | ? | 17µM* | ? | ? | 11µM* | ?
Cc1cccc(N2CCN(C(=O)c3cnn(-c4cccc(Cl)c4C)c3C3CCNCC3)CC2)c1C | / | -2% | / | / | / | /
Cc1cc(C)cc(OCC(=O)Nc2cccc(-c3nnc(-c4ccco4)o3)c2)c1 | -50% | 1% | 21µM* | 11% | 13% | -2%
O=Cc1cc(N=Nc2ccccc2Cl)ccc1O | 11% | 19µM* | ? | 2.5µM* | / | 2.2µM*
NC(=O)C1CCN(c2nc(-c3ccccc3Br)cs2)CC1 | ? | ? | ? | 10% | / | 0%
CCN(CC(=O)Nc1c(F)cccc1F)C(=O)CCN1C(=O)C2CC=CCC2C1=O (stereo unspecified) | 1% | 3% | 3% | 1% | / | 0%
SMILES | ELG1 genotox | FLuc counter | ELG1 repair inh | NPC1 promoter act | SMN2 splice up | Rab9 promoter act
COc1ccc(-n2c(C)nnc2SCC(=O)N2CCOCC2)cc1 | 0% | -1% | 4% | -5% | / | -1%
COc1cc(/C=N/Nc2ccccn2)cc(OC)c1O | -9% | 12µM* | ? | -6% | 19% | 4%
Cc1ccc(C)c(NC(=O)Cn2c(=O)n(Cc3cccs3)c(=O)c3cccnc32)c1 | / | 2% | / | / | 6% | /
CN=C1S/C(=C/c2cn(CC(=O)OC)c3ccccc23)C(=O)N1C | 0% | 19µM* | -18% | 25% | / | -9%
O=C(CNC(=O)c1ccccc1F)c1ccccc1 | 4.1µM* | 3.4µM* | ? | 0.45µM* | / | 0.45µM*
O=C(N/N=C/c1cc([N+](=O)[O-])ccc1O)c1cccc2ccccc12 | 9% | -10% | ? | -14% | / | 6%
Cc1cc(N=Cc2c(O)n(-c3cccc(Cl)c3)c(=O)c3ccccc23)no1 | 0% | 2% | 18µM* | -9% | 5% | -9%
C/C(=N\Nc1cccc2cccnc12)c1ccc(N)cc1 | ? | 4.3µM* | ? | 2.8µM* | 11µM* | 2.2µM*
Cc1nnc(NC(=O)c2sc3ccccc3c2Cl)s1 | ? | 0.38µM* | ? | 1.3µM* | 13µM* | 1µM*
O=C(CSc1nnc(NC(=O)c2cccc(Br)c2)s1)NCC1CCCO1 (stereo unspecified) | ? | 8.5µM* | 29% | ? | / | /
O=C(OCc1nnc(-c2ccc(Cl)cc2)o1)c1ccncc1 | -2% | ? | 5% | 8% | -1% | -3%
O=S1(=O)CCN(Cc2ccccn2)CC1 | 0% | 4% | 0% | -2% | -15%[9.22 µM] | -3%
CCN(CC)C1CCN(Cc2cn[nH]c2-c2ccc(OC)c(F)c2)C1 (stereo unspecified) | 2% | -1% | -15% | -2% | / | 11%
CC1CCN(S(=O)(=O)c2ccc3c(c2)c(=O)c(C(=O)NC2CCCC2)cn3C)CC1 | -3% | -2% | -18% | -2% | -14% | 3%
CCN(CC(=O)NCc1ccc(Cl)cc1)C(=O)CCc1ccccc1 | -7% | 0% | 3% | -5% | / | -4%
FC(F)C(F)(F)C1=CC(c2cccs2)=NCCN1 | -2% | 7% | -1% | -2% | 0.71µM* | 0%
COc1ccc(Cl)cc1NC(=O)CN(C)C(=O)c1cc2c(s1)CCCC2 | -11% | -10% | ? | 2% | / | -1%
O=C(c1ccc(-c2cccc(Cl)c2Cl)o1)N1CCOCC1 | ? | ? | ? | ? | 11µM* | 1.3µM*
CC(=O)Nc1ccc(NC(=O)CN2C(=O)CN(C)C(=O)c3ccccc32)cc1 | / | 5% | / | / | / | /
Nc1ccc(OCCc2ccccc2)cc1 | 17% | -12% | ? | ? | / | ?
CC(Cc1ccccn1)NC(=O)CCc1nnc(C2CCCCC2)o1 (stereo unspecified) | 4% | -12% | ? | -8% | / | 3%
COc1ccc(/C=N/NC(=O)c2cc[n+]([O-])cc2)cc1 | 2% | ? | 18% | -3% | / | -6%
O=C(O)c1ccc(-n2c(/C=C\c3ccc(O)cc3)nc3ccccc3c2=O)cc1 | / | ? | / | / | -9% | /
